{"source": "PubChem BioAssay AID485360", "about": "(National Center for Advancing Translational Sciences (NCATS), 2010)", "note": "Hit rate of the full screen: of about 230,000 compounds, about 1,500 (0.65%) were called active. Entries that show only a call come without a potency. About 3% were inconclusive and are not listed. Calls come from the whole dose curve; as a rule, active = well fitted inhibition curve with a large enough effect; inconclusive = small, poorly fitted or top-dose-only effect; inactive = no such curve, though single readings can be large or run the other way. This excerpt belongs to a sample that is enriched for actives. Potency is the fitted concentration of half-maximal effect.", "data": [{"target": "Lethal(3)malignant brain tumor-like protein 1 (Homo sapiens) (UniProt Q9Y468)", "sequence (Q9Y468 whole entry, looked up)": "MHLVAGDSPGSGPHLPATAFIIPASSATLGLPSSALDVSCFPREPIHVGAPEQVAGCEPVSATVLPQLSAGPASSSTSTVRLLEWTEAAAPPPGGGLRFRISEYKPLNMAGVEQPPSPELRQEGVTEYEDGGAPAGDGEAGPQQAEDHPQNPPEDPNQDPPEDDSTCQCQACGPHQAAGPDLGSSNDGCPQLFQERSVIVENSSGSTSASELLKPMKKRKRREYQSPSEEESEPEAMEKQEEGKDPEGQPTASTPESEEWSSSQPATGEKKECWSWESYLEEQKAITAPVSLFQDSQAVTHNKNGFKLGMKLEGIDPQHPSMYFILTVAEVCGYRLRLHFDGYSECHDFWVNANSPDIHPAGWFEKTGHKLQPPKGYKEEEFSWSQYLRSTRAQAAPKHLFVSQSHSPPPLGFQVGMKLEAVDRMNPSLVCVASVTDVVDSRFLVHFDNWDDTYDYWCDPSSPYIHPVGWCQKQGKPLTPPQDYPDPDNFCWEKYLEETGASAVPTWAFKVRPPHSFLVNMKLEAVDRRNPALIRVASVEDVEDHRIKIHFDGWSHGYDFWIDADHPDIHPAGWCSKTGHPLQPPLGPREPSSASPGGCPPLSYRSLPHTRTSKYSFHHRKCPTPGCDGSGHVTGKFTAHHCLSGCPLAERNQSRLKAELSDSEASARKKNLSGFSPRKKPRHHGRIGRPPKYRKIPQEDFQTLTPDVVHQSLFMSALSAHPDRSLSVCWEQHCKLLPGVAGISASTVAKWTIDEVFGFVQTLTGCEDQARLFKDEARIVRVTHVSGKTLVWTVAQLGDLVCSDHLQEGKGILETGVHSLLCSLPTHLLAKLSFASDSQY", "assay": "qHTS Assay for the Inhibitors of L3MBTL1; note: nearly all actives have a fitted effect of over 60% in size", "settings": "AlphaScreen L3MBTL1–H3K9me1 peptide binding; series mostly up to 57.1 µM", "source_text": "The histone code is comprised of many post-translational modifications that occur mainly in histone tail peptides. The identity and location of these marks are read by a variety of histone binding proteins that are emerging as important regulators of cellular differentiation and development and are increasingly being implicated in numerous disease states. Small molecule probes that disrupt the interaction between histone binding proteins and chromatin would enable a systematic chemical biology study of proteins that read the histone code and could potentially reveal new targets for drug discovery. However, no such small molecules are known. This dearth of quality molecular probes can largely be attributed to the novelty of the target class and the lack of screening assays. This proposal details the development of the first high-throughput screening assay for the discovery of inhibitors of methyl-lysine binding proteins and how it can be be used to initiate a full-scale discovery effort for antagonists of histone binding proteins. Specifically, this work focuses on an AlphaScreen(tm)-based HTS assay for Malignant Brain Tumor (MBT) domain-containing proteins, which bind to the lower methylation states of lysine residues present in histone tail peptides.\nTo each well, 2 uL of L3MBTL1 protein (final 50 nM) and 1 uL biotinylated histone peptide monomethylated at Lys9 [b-AHA-H3(1-15)K9me1] (final 75 nM) was added using a nanoliter dispenser. Formation of a protein-peptide complex proceeded at room temperature for 30 min. A Kalypsys pin-tool was employed to transfer 23 nL of library compound solution in DMSO to each well. Cefsulodin, found in a pilot screen of the LOPAC library to be a weak inhibitor of L3MBTL1 binding, was used as an intraplate control with a 16-point titration in duplicate. Following a 30 min incubation of the protein-peptide complex with compounds at room temperature, a mixture of 40 ug/mL each streptavidin-coated donor and nickel chelate acceptor AlphaScreen beads (final 10 ug/mL) was added in a 1 uL dispense for a final volume of 4 uL. Plates were incubated, protected from the light for 30 min at room temperature. Microplates were then be read on an EnVision multilabel plate reader using the 1,536 plate HTS AlphaScreen aperture (excitation time 80 ms, measurement time 240 ms).", "values": [{"compound": "Oc1ccc2c3c1OC1[C@H](O)CC[C@@]4(O)[C@@H](C2)N(CC2CC2)CC[C@]314", "note": "(stereo not given in full)", "Potency": "inactive"}, {"compound": "Cc1c(C(=O)O)cccc1-n1c(C)cc(/C=C2\\C(=O)NC(=O)N(c3ccc4c(c3)OCO4)C2=O)c1C", "Potency": "14.1 µM (active)"}, {"compound": "COC(=O)[C@@H]1C(OC(=O)c2ccccc2)CC2CCC1N2C", "note": "(stereo not given in full)", "Potency": "inactive"}, {"compound": "Cc1nc2ccccc2c(=O)n1-c1ccc(Cl)cc1Cl", "Potency": "inactive"}, {"compound": "COCCNC(=O)CN1C2CCC1CC(O)(c1cccnc1)C2", "note": "(stereo not given)", "Potency": "inactive"}, {"compound": "COc1ccc(-c2nn(CCC#N)cc2C(=O)Nc2ccc(C(C)=O)cc2)cc1", "Potency": "inactive"}, {"compound": "O=C(NC(=S)N1C[C@H]2C[C@H](C1)c1cccc(=O)n1C2)c1ccc(F)cc1", "Potency": "inactive"}, {"compound": "O=C1NC(=O)N(c2ccc(F)cc2)C(=O)/C1=C/c1ccc2c(c1)CCCN2Cc1ccccc1", "Potency": "inactive"}, {"compound": "Cc1ccnc(-n2c(C)cc(/C=C3\\C(=O)NC(=S)N(C)C3=O)c2C)c1", "Potency": "inactive"}, {"compound": "O=c1[nH]c(O)c(C=Nc2cc(F)cc(F)c2)c(=O)[nH]1", "Potency": "inactive"}, {"compound": "COC(=O)C1=C(c2ccc(Cl)c(C(F)(F)F)c2)C[C@@H]2CC[C@H]1N2C(=O)NC1CC1", "Potency": "inactive"}, {"compound": "COC(=O)C1=C(c2ccc3ccccc3c2)C[C@@H]2CC[C@H]1N2C(=O)NCCO", "Potency": "inactive"}, {"compound": "COC(=O)C1=C(c2ccc(C(C)=O)cc2)C[C@@H]2CC[C@H]1N2C(=O)NCCNC(C)=O", "Potency": "inactive"}, {"compound": "Cc1ccccc1N1C(=O)NC(=O)/C(=C\\c2cc(C)n(C)c2C)C1=O", "Potency": "inactive"}, {"compound": "COC(=O)C1=C(c2ccc(F)cc2OCc2ccccc2)C[C@@H]2CC[C@H]1N2C(=O)NCc1ccc(OC)c(OC)c1", "Potency": "inactive"}, {"compound": "O=C(OCC1O[C@@H](OC(=O)c2cc(O)c(O)c(O)c2)[C@@H](OC(=O)c2cc(O)c(O)c(O)c2)[C@@H](OC(=O)c2cc(O)c(O)c(O)c2)[C@@H]1OC(=O)c1cc(O)c(O)c(O)c1)c1cc(O)c(O)c(O)c1", "note": "(stereo not given in full)", "Potency": "0.178 µM (active)"}, {"compound": "COc1cccc(N2C(=O)NC(=O)/C(=C\\c3ccc([N+](=O)[O-])s3)C2=O)c1", "Potency": "20 µM (active)"}, {"compound": "Cc1c(Oc2cc(NN3CCCCC3)c([N+](=O)[O-])cc2[N+](=O)[O-])cccc1[N+](=O)[O-]", "Potency": "inactive"}, {"compound": "Cn1cc(C(=O)OCC(=O)N2CCCC2)c2ccccc21", "Potency": "inactive"}, {"compound": "O=C(c1ccccc1[N+](=O)[O-])N1CCC2(CC1)OCCO2", "Potency": "inactive"}, {"compound": "CCN(CC)c1ccc([N+](=O)[O-])c2cccnc12", "Potency": "10 µM (active)"}, {"compound": "CCN(CC)C(=O)Oc1ccc(NC(=O)N2CCOCC2)cc1", "Potency": "inactive"}, {"compound": "CN(C)C(=O)Oc1ccc(NC(=O)N2CCOCC2)cc1", "Potency": "inactive"}, {"compound": "Cc1cccc(N2C(=O)NC(=O)/C(=C\\c3cnn(-c4ccccc4)c3)C2=O)c1", "Potency": "inactive"}, {"compound": "CN(C)CCN(CC1CCCN(Cc2ccccc2F)C1)C(=O)Cc1ccc(F)c(F)c1", "note": "(stereo not given)", "Potency": "inactive"}, {"compound": "Cc1ccc(-n2c(C)cc(/C=C3\\C(=O)NC(=O)N(C)C3=O)c2C)cc1C", "Potency": "inactive"}, {"compound": "O=C1NC(=O)N(c2ccccc2)C(=O)/C1=C/c1ccc([N+](=O)[O-])s1", "Potency": "17.8 µM (active)"}, {"compound": "Cc1cc(/C=C2/C(=O)NC(=O)N(Cc3ccco3)C2=O)c(C)n1-c1ccc(C(=O)O)cc1", "Potency": "15.8 µM (active)"}, {"compound": "COC(=O)C1=C(c2ccc(F)cc2F)C[C@@H]2CC[C@H]1N2C(=O)NC1CC1", "Potency": "inactive"}, {"compound": "C[C@]12CCC3C(CC[C@H]4C[C@@H](O)CC[C@]34C)C1C[C@@H](O)[C@H]2O", "note": "(stereo not given in full)", "Potency": "inactive"}]}]}
